Assay results taken from PubChem BioAssay (NCI).
Compounds without any hit were thinned out: in the full panel of roughly 83,000, 20% have a hit.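 How to read the values: 0–100, growth inhibition (40 = 60% inhibited); 0, no net growth; -100 to 0, cell death (-40 = 40% of starting cells died; -100 = all dead).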 The source made the active and inactive calls. The calls were made as follows: active = growth percent below 10; inactive = the rest.

What follows are compounds tested on OVCAR-3 ovarian (assay: NCI-60 one-dose screen, 48 h (100 = growth as untreated, 0 = no growth, -100 = all killed)). Settings: 10 µM.

| SMILES | growth |
| --- | --- |
| Oc1cccc(-c2nc3sccn3c2-c2ccncn2)c1 | 114% (inactive) |
| CCOC(=O)c1cc(C(=O)c2cc(OC)c(OC)c(OC)c2)n2ccc(-c3cc[n+](CC(=O)c4cc(OC)c(OC)c(OC)c4)cc3)cc12 | 82% (inactive) |
| C[C@H]1[C@H](OC(=O)CCC(=O)O)O[C@@H]2O[C@]3(C)CC[C@H]4[C@H](C)CC[C@@H]1[C@@]24OO3 | 30.8% (inactive) |
| COc1ccc(C(=O)N/N=C/c2cc(C(F)(F)F)ccc2Cl)cc1 | 108% (inactive) |
| COc1ccc(-c2cc(-c3ccc(Cl)cc3)nc(SCCCC(=O)NO)n2)cc1OC | 6.86% (active) |
| CCC(=O)OC1CCC2C3CCC(=O)OC3C(C)(CCC(=O)O)CC12C (stereo not drawn) | 5.37% (active) |
| OCC1OC(n2ccc3c(NO)ncnc32)C(O)C1O (stereo not drawn) | -31.7% (active) |
| CC(C)(C)c1ccc(S(=O)(=O)N[C@H]2CC[C@H]3[C@@H]4CCc5cc(O)c([N+](=O)[O-])cc5[C@H]4CC[C@]23C)cc1 | 53.7% (inactive) |
| COc1cc(-c2nn(-c3cccc(NC(=O)CCNc4ccc(N5CCOCC5)cc4)c3)cc2-c2ccncc2)ccc1Cl | 14.1% (inactive) |
| COc1cc(-c2nn(-c3cccc(NC(=O)CN4CCOCC4)c3)cc2-c2cccnc2)ccc1Cl | 77.2% (inactive) |
| O=C(CCCSc1nc(-c2ccccc2)cc(-c2ccc(Cl)cc2)n1)NO | 7.27% (active) |
| CC(C)N(CCOc1cccc(-c2nc3sccn3c2-c2ccnc(S(C)(=O)=O)n2)c1)C(C)C | 90.6% (inactive) |
| O=C(CCC(C(=O)c1ccccc1)c1ccccc1)c1ccccc1 (stereo not drawn) | 72.3% (inactive) |
